Data from ChEMBL document CHEMBL1157539, “Thousands of chemical starting points for antimalarial lead identification” (Nature, 2010).

What was measured:
Assay type in all cases: functional
Plasmodium falciparum [1] = assay: GSK_TCMDC: Inhibition of Plasmodium falciparum 3D7 in whole red blood cells, using parasite LDH activity as an index of growth. Test compounds present at 2uM
Plasmodium falciparum [2] = assay: GSK_TCMDC: Inhibition of Plasmodium falciparum Dd2 in whole red blood cells, using parasite LDH activity as an index of growth. Test compounds present at 2uM
HepG2 = assay: GSK_TCMDC: Percent inhibition of human HepG2 cell line. Test compounds present at 10uM.

Structure (SMILES): COc1ccc2c(c1)CC(CNC[C@H](O)c1cccc(Cl)c1)CC2 (some centres undefined)
- Inhibition (Plasmodium falciparum [1]): 94%
- Inhibition (Plasmodium falciparum [2]): 73%
- Inhibition (HepG2): 1%

Structure (SMILES): O=C(NCCN1CCCC1)N1CCCN(c2ncnc3cc(-c4ccc(Cl)cc4)sc23)CC1.O=C(O)C(F)(F)F
- Inhibition (Plasmodium falciparum [1]): 96%
- Inhibition (Plasmodium falciparum [2]): 32%
- Inhibition (HepG2): 13%

Structure (SMILES): CC(=O)c1c(C)[nH]c(C(=O)Nc2ccc(-c3nc4ccc(C)cc4s3)cc2)c1C
- Inhibition (Plasmodium falciparum [1]): 92%
- Inhibition (Plasmodium falciparum [2]): 40%
- Inhibition (HepG2): 11%

Structure (SMILES): CC1SC(=S)NC1C(=O)O (centres undefined)
- Inhibition (Plasmodium falciparum [1]): 94%
- Inhibition (Plasmodium falciparum [2]): 0%
- Inhibition (HepG2): 3%

Structure (SMILES): Cc1cc(NC(=O)Nc2ccc(Oc3ccccc3)cc2)c2ccccc2n1
- Inhibition (Plasmodium falciparum [1]): 91%
- Inhibition (Plasmodium falciparum [2]): 28%
- Inhibition (HepG2): 2%

Structure (SMILES): Cc1cc(N2CCCN(C)CC2)nc(Nc2ccc(Cl)cc2)n1
- Inhibition (Plasmodium falciparum [1]): 96%
- Inhibition (Plasmodium falciparum [2]): 11%
- Inhibition (HepG2): 8%

Structure (SMILES): COc1cc(F)c2ncc(Cl)c(CCN3CCC(NCc4ccc5c(c4)OCCO5)CC3)c2c1.Cl
- Inhibition (Plasmodium falciparum [1]): 97%
- Inhibition (Plasmodium falciparum [2]): 92%
- Inhibition (HepG2): 35%

Structure (SMILES): COc1ccc(CNCc2ccc(-c3ccc(CNCCc4ccccc4)cn3)cc2)cn1.O=C(O)C(F)(F)F
- Inhibition (Plasmodium falciparum [1]): 97%
- Inhibition (Plasmodium falciparum [2]): 44%
- Inhibition (HepG2): 16%

Structure (SMILES): CC(C)(C)Cn1cc(-c2ccc(C(=O)NCCc3ccc(S(C)(=O)=O)cc3)cc2)c(N)n1.CC(C)(C)Cn1ncc(-c2ccc(C(=O)NCCc3ccc(S(C)(=O)=O)cc3)cc2)c1N.O=C(O)C(F)(F)F
- Inhibition (Plasmodium falciparum [1]): 86%
- Inhibition (Plasmodium falciparum [2]): 10%
- Inhibition (HepG2): 7%

Structure (SMILES): O=C(NCC1CCN(CC2CCCCC2)C1)c1cc(-c2cccc(C(F)(F)F)c2)cs1.O=C(O)C(F)(F)F (centres undefined)
- Inhibition (Plasmodium falciparum [1]): 96%
- Inhibition (Plasmodium falciparum [2]): 21%
- Inhibition (HepG2): 47%

Structure (SMILES): COc1ccc(-c2ccc(NC(=O)c3cccc(C#N)c3)cc2)cc1CN1CCCC(C(N)=O)C1.O=C(O)C(F)(F)F (centres undefined)
- Inhibition (Plasmodium falciparum [1]): 98%
- Inhibition (Plasmodium falciparum [2]): 44%
- Inhibition (HepG2): 12%

Structure (SMILES): COc1ccc(-c2cccc(NC(=O)c3cccc(Cl)c3)c2)cc1CN1CCCN(C)CC1.O=C(O)C(F)(F)F
- Inhibition (Plasmodium falciparum [1]): 100%
- Inhibition (Plasmodium falciparum [2]): 99%
- Inhibition (HepG2): 20%

Structure (SMILES): O=C(NC(=S)Nc1cc(C(F)(F)F)cc(C(F)(F)F)c1)c1ccc(Cl)cc1
- Inhibition (Plasmodium falciparum [1]): 96%
- Inhibition (Plasmodium falciparum [2]): 99%
- Inhibition (HepG2): 31%

Structure (SMILES): CC(=O)Nc1ccc(C(=O)Nc2cccc(-c3csc(-c4nc5ccccc5[nH]4)c3)c2)cn1
- Inhibition (Plasmodium falciparum [1]): 100%
- Inhibition (Plasmodium falciparum [2]): 97%
- Inhibition (HepG2): 6%

Structure (SMILES): CC(CCc1ccccc1)NCC(O)c1cccc(C(F)(F)F)c1.Cl (centres undefined)
- Inhibition (Plasmodium falciparum [1]): 99%
- Inhibition (Plasmodium falciparum [2]): 98%
- Inhibition (HepG2): 18%

Structure (SMILES): OC(COc1ccccc1-c1nc2ccccc2o1)CN1CCCN(CCc2ccccc2)CC1 (centres undefined)
- Inhibition (Plasmodium falciparum [1]): 97%
- Inhibition (Plasmodium falciparum [2]): 2%
- Inhibition (HepG2): 39%

Structure (SMILES): CN(CCCN)CCCNc1ccnc2cc(Cl)ccc12
- Inhibition (Plasmodium falciparum [1]): 100%
- Inhibition (Plasmodium falciparum [2]): 0%
- Inhibition (HepG2): 1%

Structure (SMILES): Cc1cc(O)nc(NC(=N)NOCCCc2ccccc2)n1
- Inhibition (Plasmodium falciparum [1]): 100%
- Inhibition (Plasmodium falciparum [2]): 4%
- Inhibition (HepG2): 0%

Structure (SMILES): O=C(Nc1cc(F)cc(F)c1)N1CCOC(CCN2CCC(c3ccccc3)CC2)(c2ccc(Cl)c(Cl)c2)C1 (centres undefined)
- Inhibition (Plasmodium falciparum [1]): 91%
- Inhibition (Plasmodium falciparum [2]): 69%
- Inhibition (HepG2): 31%

Structure (SMILES): O=C(O)C(F)(F)F.Oc1ccc(CCNc2nc(NCc3ccccc3-c3cccc(Cl)c3)nc(N3CCNCC3)n2)cc1
- Inhibition (Plasmodium falciparum [1]): 84%
- Inhibition (Plasmodium falciparum [2]): 11%
- Inhibition (HepG2): 15%

Structure (SMILES): CCOc1cc(C)ccc1C1CCN(CCCCNC(=O)c2ccc(-c3ccc(C(F)(F)F)cn3)cc2)CC1.Cl
- Inhibition (Plasmodium falciparum [1]): 99%
- Inhibition (Plasmodium falciparum [2]): 45%
- Inhibition (HepG2): 55%

Structure (SMILES): O=C(Cn1c(CCc2cccc(F)c2F)nc(=O)c2ccccc21)N(Cc1ccc(-c2ccc(C(F)(F)F)cc2)cc1)C1CCN(C2CCOCC2)CC1.O=C(O)C(O)C(O)C(=O)O
- Inhibition (Plasmodium falciparum [1]): 100%
- Inhibition (Plasmodium falciparum [2]): 76%
- Inhibition (HepG2): 97%

Structure (SMILES): CCCCCCn1c(Sc2ccc(C#N)c([N+](=O)[O-])c2)nnc1-c1cccc(Cl)c1
- Inhibition (Plasmodium falciparum [1]): 96%
- Inhibition (Plasmodium falciparum [2]): 90%
- Inhibition (HepG2): 17%

Structure (SMILES): Cl.c1ccc2cc(CNCCCN3CCN(CCCNCc4ccc5ccccc5c4)CC3)ccc2c1
- Inhibition (Plasmodium falciparum [1]): 100%
- Inhibition (Plasmodium falciparum [2]): 65%
- Inhibition (HepG2): 60%

Structure (SMILES): O=C(O)/C=C\C(=O)O.O=c1c2sc(-c3ccc(Cl)cc3)cc2ncn1Cc1ccc(OCCN2CCCC2)c2ccccc12
- Inhibition (Plasmodium falciparum [1]): 100%
- Inhibition (Plasmodium falciparum [2]): 81%
- Inhibition (HepG2): 38%

Structure (SMILES): Cc1cc(Nc2ncc(Cl)c(Nc3ccccc3C(N)=O)n2)n[nH]1
- Inhibition (Plasmodium falciparum [1]): 98%
- Inhibition (Plasmodium falciparum [2]): 96%
- Inhibition (HepG2): 70%

Structure (SMILES): CC(C)[C@H](NC(=O)NC1CCC(CCN2C3CCC2CC(OC(=O)C(CO)c2ccccc2)C3)CC1)C(O)(c1ccccc1)c1ccccc1 (some centres undefined)
- Inhibition (Plasmodium falciparum [1]): 90%
- Inhibition (Plasmodium falciparum [2]): 4%
- Inhibition (HepG2): 17%

Structure (SMILES): CN(C)c1ccc(C=C2SC(=O)N=C2Nc2ccccc2)cc1
- Inhibition (Plasmodium falciparum [1]): 97%
- Inhibition (Plasmodium falciparum [2]): 96%
- Inhibition (HepG2): 42%

Structure (SMILES): COCCNCc1cccc(-c2ccc(CNC3CCN(Cc4ccccc4)CC3)cc2)c1.O=C(O)C(F)(F)F
- Inhibition (Plasmodium falciparum [1]): 100%
- Inhibition (Plasmodium falciparum [2]): 97%
- Inhibition (HepG2): 34%

Structure (SMILES): Fc1ccccc1CNc1ncc(-c2ccsc2)c(-c2nccs2)n1
- Inhibition (Plasmodium falciparum [1]): 86%
- Inhibition (Plasmodium falciparum [2]): 71%
- Inhibition (HepG2): 11%

Structure (SMILES): O=C(Nc1ccc(-c2ccccc2)cc1)Nc1cccc(OCCN2CCCC2)c1.O=C(O)C(F)(F)F
- Inhibition (Plasmodium falciparum [1]): 94%
- Inhibition (Plasmodium falciparum [2]): 14%
- Inhibition (HepG2): 11%

Structure (SMILES): O=C(CN1CCN(S(=O)(=O)C=Cc2ccccc2)CC1)Nc1cc(C(F)(F)F)ccc1Cl
- Inhibition (Plasmodium falciparum [1]): 96%
- Inhibition (Plasmodium falciparum [2]): 63%
- Inhibition (HepG2): 23%

Structure (SMILES): O=C(c1c(-c2[nH]c3ccccc3c2C(=O)C(F)(F)F)[nH]c2ccccc12)C(F)(F)F
- Inhibition (Plasmodium falciparum [1]): 97%
- Inhibition (Plasmodium falciparum [2]): 99%
- Inhibition (HepG2): 18%

Structure (SMILES): COc1cc(Br)ccc1N1CCN(CCCCNC(=O)c2ccc(NC(=O)c3ccc(Cl)cc3)cc2)CC1.Cl
- Inhibition (Plasmodium falciparum [1]): 96%
- Inhibition (Plasmodium falciparum [2]): 33%
- Inhibition (HepG2): 55%

Structure (SMILES): O=C(/C=C/c1cccc2ccccc12)NCCCCCN1CCC(c2c[nH]c3ccccc23)CC1
- Inhibition (Plasmodium falciparum [1]): 92%
- Inhibition (Plasmodium falciparum [2]): 6%
- Inhibition (HepG2): 55%

Structure (SMILES): CC(C)(C)c1cc([N+](=O)[O-])cc(C(=O)Nc2ccccc2C(F)(F)F)c1O
- Inhibition (Plasmodium falciparum [1]): 96%
- Inhibition (Plasmodium falciparum [2]): 99%
- Inhibition (HepG2): 74%

Structure (SMILES): Cc1nc2nc(N)nc(N)c2c(C)c1Cc1cccc(C(N)=O)c1.Cl
- Inhibition (Plasmodium falciparum [1]): 91%
- Inhibition (Plasmodium falciparum [2]): 0%
- Inhibition (HepG2): 59%

Structure (SMILES): Cc1cccc2nc(-c3ccc(-c4cccc(NC(=O)Nc5ccc(Cl)c(Cl)c5)c4)s3)[nH]c12
- Inhibition (Plasmodium falciparum [1]): 100%
- Inhibition (Plasmodium falciparum [2]): 36%
- Inhibition (HepG2): 46%

Structure (SMILES): COc1ccc2nccc([C@@H](O)CN3CCC(NC(=O)c4ccc(Oc5ccccc5)cc4)CC3)c2c1
- Inhibition (Plasmodium falciparum [1]): 82%
- Inhibition (Plasmodium falciparum [2]): 13%
- Inhibition (HepG2): 39%

Structure (SMILES): CCCCc1cc(=O)oc2cc(C)cc(OCc3ccccc3F)c12
- Inhibition (Plasmodium falciparum [1]): 92%
- Inhibition (Plasmodium falciparum [2]): 78%
- Inhibition (HepG2): 8%

Structure (SMILES): CC12CCC(CN(CC(O)Cn3c4ccccc4c4cc(I)ccc43)C1)C2(C)C.Cl (centres undefined)
- Inhibition (Plasmodium falciparum [1]): 94%
- Inhibition (Plasmodium falciparum [2]): 82%
- Inhibition (HepG2): 0%

Structure (SMILES): Br.CCOC(=O)c1cc(Cl)ccc1OCCCON1C(=N)N=C(N)NC1(C)C
- Inhibition (Plasmodium falciparum [1]): 94%
- Inhibition (Plasmodium falciparum [2]): 95%
- Inhibition (HepG2): 69%

Structure (SMILES): CC(C)c1ccc(CN2CCCCC(NC(=O)c3cc(-c4ccccc4F)cs3)C2)cc1.O=C(O)C(F)(F)F (centres undefined)
- Inhibition (Plasmodium falciparum [1]): 99%
- Inhibition (Plasmodium falciparum [2]): 84%
- Inhibition (HepG2): 18%

Structure (SMILES): COc1ccc2nccc([C@@H](O)CN3CCC(NC(=O)c4cc5ccccc5[nH]4)CC3)c2c1.CS(=O)(=O)O
- Inhibition (Plasmodium falciparum [1]): 96%
- Inhibition (Plasmodium falciparum [2]): 55%
- Inhibition (HepG2): 19%

Structure (SMILES): CC(C)c1ccc(Nc2nc(NCCc3c[nH]cn3)nc(NCc3ccccc3)n2)cc1
- Inhibition (Plasmodium falciparum [1]): 98%
- Inhibition (Plasmodium falciparum [2]): 2%
- Inhibition (HepG2): 1%

Structure (SMILES): Cc1ccc2c(c1C)NC(=O)C21NN=C(c2ccccc2)S1 (centres undefined)
- Inhibition (Plasmodium falciparum [1]): 97%
- Inhibition (Plasmodium falciparum [2]): 65%
- Inhibition (HepG2): 31%

Structure (SMILES): CCN(CC)CCCNc1nccc(N2CCc3ncnc(Nc4ccc(OCc5cccc(F)c5)c(Cl)c4)c3C2)n1
- Inhibition (Plasmodium falciparum [1]): 100%
- Inhibition (Plasmodium falciparum [2]): 95%
- Inhibition (HepG2): 100%

Structure (SMILES): COc1ccc(CNCc2ccc(F)cc2)cc1-c1ccc(S(=O)(=O)NCCN2CCCC2)s1.O=C(O)C(F)(F)F
- Inhibition (Plasmodium falciparum [1]): 100%
- Inhibition (Plasmodium falciparum [2]): 65%
- Inhibition (HepG2): 61%
